Measurements reported in PubChem BioAssay (NCATS).
Records with an inconclusive call do not appear. A call without a number means that no potency is given here. Values without a mark were called inactive. Calls of active or inactive are those of the source. Calls follow the shape of the dose curve; as a rule, active = well fitted curve in the direction sought with a large enough effect; inconclusive = small, poorly fitted or top-dose-only effect, or another doubt; inactive = no such curve, though single readings can be large; an effect the other way counts as inactive or inconclusive.

Key:
[1] = biological target: Rap guanine nucleotide exchange factor 3 (Homo sapiens) (UniProt O95398); assay: Confirmatory qHTS for antagonist of cAMP-regulated guanine nucleotide exchange factor 3 (EPAC1) (AID 1645880); also: nearly all actives have a fitted effect of over 55% in size; also: potency is read from the fitted curve at half-maximal effect
Outline: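 Released BODIPY-GDP fluoresces less than Rap1-bound BODIPY-GDP; the signal is followed at 480/540 nm at 5-min intervals over 30 min, after 5 min at room temperature. Reactions contain 100 nM EPAC1, 250 nM RAP1B-BODIPY-GDP and 50 uM GDP; results are normalized to ATA and DMSO.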

[2] = biological target: Rap guanine nucleotide exchange factor 3 (Homo sapiens) (UniProt O95398); assay: Confirmatory qHTS for agonist of cAMP-regulated guanine nucleotide exchange factor 3 (EPAC1) (AID 1645881); also: nearly all actives have a fitted effect of over 75% in size; also: potency is read from the fitted curve at half-maximal effect;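 as to activation: EPAC1 catalysed release of BODIPY-GDP from Rap1B seen as fluorescence loss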
[3] = biological target: Rap guanine nucleotide exchange factor 4 (Homo sapiens) (UniProt Q8WZA2); assay: Confirmatory qHTS for agonist of cAMP-regulated guanine nucleotide exchange factor 4 (EPAC2) (AID 1645884);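 also: nucleotide exchange releases bodipy-GDP from Rap1 and this lowers its fluorescence; nearly all actives have a fitted effect of over 65% in size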
[4] = biological target: Rap guanine nucleotide exchange factor 4 (Homo sapiens) (UniProt Q8WZA2); assay: Confirmatory qHTS for antagonist of cAMP-regulated guanine nucleotide exchange factor 4 (EPAC2) (AID 1645885); also: nearly all actives have a fitted effect of over 25% in size; also: potency is read from the fitted curve at half-maximal effect
[5] = biological target: Rap guanine nucleotide exchange factor 3 (Homo sapiens) (UniProt O95398); assay: Counterscreen qHTS for antagonist of cAMP-regulated guanine nucleotide exchange factor 3 (EPAC1) (AID 1645888)
Outline: (§1)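 Rap1B–BODIPY-GDP (250 nM) with 50 uM GDP; compounds pin-transferred to 9.74 nM–152 uM final (activator) or from 7.32 nM upwards (inhibitor). Fluorescence Ex/Em 480/540 nm read at 5 and 30 min, then after adding cAMP or buffer, at room temperature.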

[6] = biological target: Rap guanine nucleotide exchange factor 3 (Homo sapiens) (UniProt O95398); assay: Counterscreen qHTS for agonist of cAMP-regulated guanine nucleotide exchange factor 3 (EPAC1) (AID 1645889); also: nearly all actives have a fitted effect of over 40% in size; also: potency is read from the fitted curve at half-maximal effect
Outline: as §1

Rap guanine nucleotide exchange factor 4 (Homo sapiens), sequence (Q8WZA2 whole entry, looked up): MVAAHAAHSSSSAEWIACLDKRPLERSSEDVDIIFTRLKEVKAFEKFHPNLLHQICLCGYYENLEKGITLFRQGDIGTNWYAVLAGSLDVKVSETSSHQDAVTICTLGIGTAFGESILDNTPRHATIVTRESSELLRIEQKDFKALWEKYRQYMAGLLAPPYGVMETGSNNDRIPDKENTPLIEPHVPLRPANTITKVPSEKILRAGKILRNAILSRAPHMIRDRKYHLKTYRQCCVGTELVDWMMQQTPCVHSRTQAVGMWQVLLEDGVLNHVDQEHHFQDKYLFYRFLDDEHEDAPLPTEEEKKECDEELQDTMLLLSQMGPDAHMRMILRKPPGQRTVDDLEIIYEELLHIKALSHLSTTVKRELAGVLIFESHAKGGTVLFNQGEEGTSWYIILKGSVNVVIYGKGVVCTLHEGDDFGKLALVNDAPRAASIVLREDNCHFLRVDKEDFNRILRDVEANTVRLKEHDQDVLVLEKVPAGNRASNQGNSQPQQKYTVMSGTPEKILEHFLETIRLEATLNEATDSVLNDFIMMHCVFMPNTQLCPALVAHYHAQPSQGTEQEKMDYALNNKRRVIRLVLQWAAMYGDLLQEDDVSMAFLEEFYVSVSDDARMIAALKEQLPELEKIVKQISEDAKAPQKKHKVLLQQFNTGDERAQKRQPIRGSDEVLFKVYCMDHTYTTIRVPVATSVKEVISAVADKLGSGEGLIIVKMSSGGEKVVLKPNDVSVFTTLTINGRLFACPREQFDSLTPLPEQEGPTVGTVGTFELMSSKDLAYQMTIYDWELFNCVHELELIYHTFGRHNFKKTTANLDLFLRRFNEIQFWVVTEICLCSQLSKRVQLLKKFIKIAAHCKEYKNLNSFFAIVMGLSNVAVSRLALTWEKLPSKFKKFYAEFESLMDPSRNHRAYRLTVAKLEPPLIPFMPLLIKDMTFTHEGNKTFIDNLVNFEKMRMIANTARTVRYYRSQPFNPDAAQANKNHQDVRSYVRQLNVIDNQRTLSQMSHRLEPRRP
Rap guanine nucleotide exchange factor 3 (Homo sapiens), sequence (O95398 whole entry, looked up): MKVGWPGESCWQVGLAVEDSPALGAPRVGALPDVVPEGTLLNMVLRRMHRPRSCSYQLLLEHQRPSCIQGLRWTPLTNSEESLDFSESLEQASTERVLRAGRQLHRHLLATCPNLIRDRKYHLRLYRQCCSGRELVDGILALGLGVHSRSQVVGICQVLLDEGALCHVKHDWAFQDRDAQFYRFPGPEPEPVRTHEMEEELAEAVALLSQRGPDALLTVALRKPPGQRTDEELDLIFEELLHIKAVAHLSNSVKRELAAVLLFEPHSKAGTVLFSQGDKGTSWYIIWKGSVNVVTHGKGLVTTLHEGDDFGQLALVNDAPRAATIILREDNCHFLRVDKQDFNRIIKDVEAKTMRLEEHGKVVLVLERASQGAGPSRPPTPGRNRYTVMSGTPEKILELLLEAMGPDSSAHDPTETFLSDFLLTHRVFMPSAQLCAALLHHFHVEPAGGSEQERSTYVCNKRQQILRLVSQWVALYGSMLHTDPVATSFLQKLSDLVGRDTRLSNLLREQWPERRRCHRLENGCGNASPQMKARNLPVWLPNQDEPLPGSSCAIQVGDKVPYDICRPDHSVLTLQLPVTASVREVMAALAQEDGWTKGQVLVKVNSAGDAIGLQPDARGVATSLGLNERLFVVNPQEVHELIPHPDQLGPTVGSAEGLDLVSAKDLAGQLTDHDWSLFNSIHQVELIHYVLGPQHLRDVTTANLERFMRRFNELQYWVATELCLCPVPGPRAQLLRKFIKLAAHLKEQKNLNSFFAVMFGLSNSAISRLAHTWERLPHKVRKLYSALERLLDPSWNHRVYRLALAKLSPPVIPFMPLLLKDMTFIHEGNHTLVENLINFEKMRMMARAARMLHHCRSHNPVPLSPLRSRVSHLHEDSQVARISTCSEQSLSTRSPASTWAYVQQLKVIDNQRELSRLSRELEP

SMILES	Potency [1]	Potency [2]	activation [3]	Potency [4]	activity change, negative = inhibition [5]	activation [6]	Potency [3]	Potency [5]	Potency [6]	outcome [4]
COc1cccc(-c2ccc(C#N)c(OC(=O)c3ccc(Cl)cc3)n2)c1	inactive	inactive	0.578% [at 17.1 µM, percent relative to cAMP agonist control]	inactive	-4.63% [at 30.8 µM]	3.51% [at 30.8 µM]				
COc1ccc(C(=O)Nc2cccc(/C=C(\CCC(=O)O)c3nc4ccccc4s3)c2)cc1	21.3 µM (active)	inactive		inactive			inactive	inactive	inactive	
CCCc1nc2ccccc2c(=O)n1/N=C/c1ccccc1O	37.9 µM (active)	inactive		inactive			inactive	inactive	inactive	
CCCC1CC(c2csc(N)n2)CCO1 (centres undefined)	inactive	inactive		inactive			inactive	inactive	inactive	
CCOC(=O)c1oc2ccccc2c1CN1CCN(C(=O)c2ccccc2)CC1	inactive	inactive		inactive			inactive	inactive	inactive	
CCOc1ccc(NS(=O)(=O)c2cc3c(cc2C)N(C)CCO3)cc1	inactive	inactive	7.18% [at 17.1 µM, percent relative to cAMP agonist control]	inactive	-12% [at 30.8 µM]	29.5% [at 30.8 µM]				
CC1=NN(c2nc(-c3ccc(Cl)cc3)cs2)C(=O)C1	25.1 µM (active)	inactive	4.56% [at 17.1 µM, percent relative to cAMP agonist control]	inactive	-0.482% [at 30.8 µM]	11% [at 30.8 µM]				
Cc1ccc2c(c1)c1c(c(=O)n(-c3cccc(Cl)c3)c(=O)n1C)n2C	inactive	inactive		inactive			inactive	inactive	inactive	
CCOC(=O)C1=C(C)N=C2SC=C(C)N2C1c1ccc(OC)cc1 (centres undefined)	inactive	inactive		inactive			inactive	inactive	inactive	
O=c1c2ccccc2nc(/C=C/c2cccnc2)n1CCc1ccccc1	23.9 µM (active)	inactive		inactive			inactive	inactive	inactive	
Cc1nn(-c2ccccc2)c(Cl)c1/C=C1\SC(=S)NC1=O	12 µM (active)	inactive		inactive			inactive	inactive	inactive	
CCCCN1C(=O)C(C(=O)OCc2ccccc2)CC2=C1CCCC2=O (centres undefined)	inactive	inactive		inactive			inactive	inactive	inactive	
COc1cn(CC(=O)Nc2cccc(C)c2C)c(CN2CCCCC2)cc1=O	inactive	inactive		inactive			inactive	inactive	inactive	
O=C(Nc1cccc(C(F)(F)F)c1)c1cccc(NS(=O)(=O)c2ccc(O)c(C(=O)O)c2)c1	60.1 µM (active)	inactive		inactive			inactive	inactive	inactive	
O=S(=O)(Nc1nccs1)c1ccc(NCc2cc(Br)cc(Br)c2O)cc1	56.2 µM (active)	inactive	-0.584% [at 17.1 µM, percent relative to cAMP agonist control]	1.51 µM (active)	9.07% [at 30.8 µM]	31.2% [at 30.8 µM]				
O=C(O)CCCCCN1C(=O)/C(=C/c2cn(-c3ccccc3)nc2-c2cccs2)SC1=S	inactive	79.4 µM (active)	17.7% [at 17.1 µM, percent relative to cAMP agonist control]	inactive	39% [at 30.8 µM]				14.1 µM (active)	
C/C(=C\C(=O)c1ccccc1)Nc1ccc(O)cc1	inactive	inactive	3.61% [at 17.1 µM, percent relative to cAMP agonist control]	inactive	-14.8% [at 30.8 µM]	29.9% [at 30.8 µM]				
NC(=O)c1sc(=S)n2c1[nH]c(=O)c1sccc12	16.9 µM (active)	inactive		inactive			inactive	inactive	inactive	
COc1ccccc1C1SCCN1S(C)(=O)=O (centres undefined)	inactive	inactive		inactive			inactive	inactive	inactive	
CS/C(N)=N/N=C/c1c(O)ccc2ccccc12	21.3 µM (active)	inactive		inactive			inactive	inactive	inactive	

SMILES	Potency [1]	Potency [2]	activation [3]	Potency [4]	activity change, negative = inhibition [5]	activation [6]	Potency [3]	Potency [5]	Potency [6]	outcome [4]
CN1CCN(C(c2ccccc2Cl)c2sc3nc(-c4ccco4)nn3c2O)CC1 (centres undefined)	inactive	inactive					inactive	inactive	inactive	inactive [at 12.7 µM]
Cc1c(OC(C)C(=O)NC(Cc2c[nH]c3ccc(O)cc23)C(=O)O)ccc2c1oc(=O)c1ccccc12 (centres undefined)	13.5 µM (active)	inactive		inactive			inactive	inactive	inactive	
COc1ccccc1OCCCSc1nc(-c2ccc(C(C)(C)C)cc2)nc2cc(=O)[nH]n12	67.5 µM (active)	inactive		inactive			inactive	inactive	inactive	
CCOc1c(OC)cccc1C1CC(=O)Nc2cc3c(cc21)OCCO3 (centres undefined)	inactive	inactive		inactive			inactive	inactive	inactive	
COc1ccccc1Cn1c(=O)oc2ccc(C)cc21	inactive	inactive		inactive			inactive	inactive	inactive	
Cn1c(=O)c2nc3ccc(NC(=O)C(F)(F)F)cc3nc2n(C)c1=O	84.9 µM (active)	inactive		inactive			inactive	inactive	inactive	
Cc1ccc(C)c(NC(=O)CN(C)C(=O)c2cccc(S(=O)(=O)N3CCCC3)c2)c1	inactive	inactive		inactive			inactive	inactive	inactive	
CC(C)Cc1csc(NC(=O)c2ccc(F)cc2)c1C(=O)O	inactive	inactive		inactive			inactive	inactive	inactive	
CCCNC(=O)C1CCN(S(=O)(=O)c2ccc3[nH]c(=O)ccc3c2)CC1	inactive	inactive		inactive			inactive	inactive	inactive	
CC(=O)NC(c1ccc(C)cc1)c1cc(Cl)c2cccnc2c1O (centres undefined)	inactive	inactive		inactive			inactive	inactive	inactive	
Cc1ccc(NC(=O)c2cccc(NC(=O)/C=C/c3ccco3)c2)cc1C	39.8 µM (active)	inactive	6.06% [at 17.1 µM, percent relative to cAMP agonist control]	inactive	-4.44% [at 30.8 µM]	5.53% [at 30.8 µM]				
Cc1cccc(/C(N)=N/OC(=O)Cc2cccc3ccccc23)c1	inactive	inactive	2.49% [at 17.1 µM, percent relative to cAMP agonist control]	inactive	-15.4% [at 30.8 µM]	-1.93% [at 30.8 µM]				
CCC(NS(=O)(=O)c1ccc2c(c1)NC(=O)C(C)C(=O)N2)c1cccs1 (centres undefined)	inactive	inactive		inactive			inactive	inactive	inactive	
Cc1cn2c(=O)cc(COc3ccc(C(C)(C)C)cc3)nc2s1	inactive	inactive		inactive			inactive	inactive	inactive	
CC(=O)Oc1c(Sc2ccccc2[N+](=O)[O-])c(C)nn1C(C)(C)C	42.6 µM (active)	inactive		inactive			inactive	inactive	inactive	
CCCC(=O)N1c2nc(C(C)C)nn2C2(CCCCC2)[C@@H]2CCCC[C@@H]21	inactive	inactive		inactive			inactive	inactive	inactive	
COc1ccc(Br)cc1CNC(=O)c1ccc2nc(C(C)C)oc2c1	inactive	inactive					inactive	inactive	inactive	inactive [at 12.7 µM]
CN(C(=O)CSc1nc(-c2ccc(C(C)(C)C)cc2)c(C#N)c(=O)[nH]1)C1CCCCC1	42.6 µM (active)	inactive		inactive			inactive	inactive	inactive	
COc1ccc(CCNC(=O)CCc2nc3sc4c(c3c(=O)[nH]2)CCCC4)cc1	84.9 µM (active)	inactive		4.78 µM (active)			inactive	inactive	inactive	
